aSyn 5UTR act: Activators via SNCA 5'UTR binding, MLPCN | alpha-synuclein 5'UTR reporter, activators screen | activity score, % (tested at 7.5 µM), hits read low | 300,000 tested, 7.1% active | AID 1814; in the data active = activity score below about -60%
Starred values were filed as active, the others as inactive. Not all results are given here.

SMILES	aSyn 5UTR act
CCOC(=O)c1c(N)n(CCCOC(=O)c2ccco2)c2nc3ccccc3nc12	114
Cc1ccc2nc3c(cc2c1)CC1(C(=O)N(C)C(=O)N(C)C1=O)C1COCCN31 (stereo not drawn)	-63*
O=C(Nc1cccc(Cl)c1)OC1CN2CCC1CC2 (stereo not drawn)	-64*
COc1cccc(OC)c1C1=NCC(=O)Nc2c1oc1ccc(Br)cc21	59
CC(=O)Nc1ccccc1C(=O)OCc1cccc(F)c1	-85*
Cc1cc(N=Nc2ccccc2C)ccc1N	-103*
COc1ccc(NC2=NC(C)(C)CS2)cc1	-140*
CCCCCn1c(=O)c(C(=O)Nc2cnccn2)c(O)c2ccccc21	98
O=C(Nc1ccc(OC(=O)N2CCCCC2)cc1)N1CCOCC1	89
Cc1cc(OCCN2CC2)c2ccccc2n1	-73*
CC(C)(C)c1ccc(C(=O)C2CCCN(C3CCC3)C2)cc1 (stereo not drawn)	-72*
Cc1cc(N2CCOCC2)nc2ccc(NC(=O)CCC(=O)N3CCC4(CC3)OCCO4)cc12	-88*
CCCCCCC[n+]1ccc(-c2cc[n+](CCCCCCC)cc2)cc1	92
O=C(C1CC(c2ccc(F)cc2)=NO1)N1CCC2(CC1)OCCO2 (stereo not drawn)	-127*
CCCCCn1c(=O)c(C(=O)Nc2ccccc2S(N)(=O)=O)c(O)c2ccccc21	69

From PubChem
